# Measurements: PubChem BioAssay (NCI)
# About 79,000 compounds went through this panel and 15% of them were active in at least one assay; those are over-represented in the sample as a whole. A number with no mark means an inactive call. The source made the active and inactive calls. Cut-off read from the data, not from the text of the source: active = growth inhibition above about 70%; inactive = the rest.
# Assays:
# [1] = NCI Yeast Anticancer Drug Screen. Data for the sgs1 strain (AID 173);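 note: 0% = growth of vehicle-only control cultures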; details: S. cerevisiae sgs1 mutant, active compounds read high
# In short: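 Relative growth inhibition, referenced to vehicle, was determined in a yeast strain with a defined alteration affecting DNA damage repair or cell cycle control after compound exposure.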
# [2] = NCI Yeast Anticancer Drug Screen. Data for the mlh1 rad18 strain (AID 175); details: S. cerevisiae mlh1 rad18 strain growth inhibition, active compounds read high
# In short: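 In this whole-cell yeast screen, a strain with altered DNA damage repair is challenged with compound, and its growth is measured against matched vehicle-treated controls.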
# [3] = NCI Yeast Anticancer Drug Screen. Data for the rad18 strain (AID 177); details: S. cerevisiae rad18 mutant growth inhibition, active compounds read high
# In short: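 Screen uses a yeast strain with a defined lesion in DNA damage repair; compound effect is read as loss of growth compared to untreated vehicle cultures.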
# [4] = NCI Yeast Anticancer Drug Screen. Data for the rad52 strain (AID 147);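 note: 0% = growth of vehicle-treated control cultures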; details: S. cerevisiae rad52 mutant growth inhibition, active compounds read high
# In short: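 Measured: yeast growth inhibition. System: strain with a defined DNA damage repair alteration. Reference: vehicle-treated control cultures.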
# [5] = NCI Yeast Anticancer Drug Screen. Data for the rad50EPP+ strain (AID 151);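 note: 0% = growth of vehicle-treated control cultures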; details: S. cerevisiae rad50 mutant strain, active compounds read high
# In short: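 One strain with a rad50 alteration (rad50EPP+) was compound-treated, its growth then compared to that of vehicle controls.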
# [6] = NCI Yeast Anticancer Drug Screen. Data for the mgt1 strain (AID 153); details: S. cerevisiae mgt1 mutant growth inhibition, active compounds read high
# In short: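 After exposure of the mgt1 yeast mutant to compound, growth was measured and reported as inhibition compared with vehicle controls.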
# [7] = NCI Yeast Anticancer Drug Screen. Data for the rad50 strain (AID 155);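 note: 0% = growth of vehicle-only cultures of the same strain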; details: S. cerevisiae rad50 strain growth inhibition, active compounds read high
# In short: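 A DNA repair-deficient yeast mutant serves as the test organism; compound-induced growth inhibition is calculated against vehicle-treated cells.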
# [8] = NCI Yeast Anticancer Drug Screen. Data for the mec2-1 strain (AID 157); details: S. cerevisiae mec2-1 strain, active compounds read high
# In short: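 Test agents were screened against the mec2-1 yeast strain, with defined DNA repair or cell cycle alteration. Growth was scored as inhibition against vehicle-only controls.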
# [9] = NCI Yeast Anticancer Drug Screen. Data for the rad14 strain (AID 159);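 note: 0% = growth of vehicle-treated control cultures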; details: S. cerevisiae rad14 strain growth inhibition, active compounds read high
# In short: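 Vehicle-treated cultures served as the baseline for growth inhibition of a DNA repair-mutant yeast strain exposed to each compound.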
# [10] = NCI Yeast Anticancer Drug Screen. Data for the sgs1 mgt1 strain (AID 161);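 note: 0% = growth of cultures given vehicle only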; details: S. cerevisiae sgs1 mgt1 strain, active compounds read high
# In short: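 Genetically altered yeast, compound exposure, growth inhibition relative to vehicle.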
# [11] = NCI Yeast Anticancer Drug Screen. Data for the CLN2oe strain (AID 163);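 note: 0% = growth of vehicle-only control cultures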; details: S. cerevisiae CLN2oe strain, active compounds read high
# In short: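 Here, growth inhibition in a cell-cycle-altered yeast strain after compound exposure was quantified against vehicle control growth.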
# [12] = NCI Yeast Anticancer Drug Screen. Data for the cln2 rad14 strain (AID 165);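 note: 0% = growth equal to vehicle treated cultures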; details: S. cerevisiae cln2 rad14 strain, active compounds read high
# In short: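 Growth of compound-exposed yeast (cln2 rad14 genotype) measured and expressed as inhibition relative to vehicle.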
# [13] = NCI Yeast Anticancer Drug Screen. Data for the bub3 strain (AID 167); details: S. cerevisiae bub3 mutant strain, active compounds read high
# In short: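 Inhibition values come from growth of compound-treated mutant yeast normalised to vehicle-treated controls.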
# [14] = NCI Yeast Anticancer Drug Screen. Data for the wt2 strain (AID 169);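 note: 0% = growth of vehicle-treated yeast cultures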; details: S. cerevisiae wt2 strain growth inhibition, active compounds read high
# In short: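 Genetically defined yeast strains from a DNA-repair/cell-cycle panel were used. Compound-exposed yeast growth was measured, and the inhibition was calculated relative to vehicle treatment.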
# [15] = NCI Yeast Anticancer Drug Screen. Data for the wt1 strain (AID 149);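 note: 0% = growth of vehicle-treated wt1 cultures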; details: S. cerevisiae wt1 strain (SPY 50644) growth inhibition, active compounds read high
# In short: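 Vehicle-normalised growth inhibition; strain wt1; compound exposure.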
# [16] = NCI Yeast Anticancer Drug Screen. Data for the mlh1 strain (AID 171);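 note: 0% = growth of vehicle-treated control cultures of the same strain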; details: S. cerevisiae mlh1 strain growth inhibition, active compounds read high
# In short: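 Here the genetically defined yeast mutant is grown with each compound, and the extent to which its growth falls below that of vehicle-exposed cells is reported.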
# [17] = at 5.0 µM (retest, dose inferred, filed as 0.5)
# [18] = at 50.0 µM (retest, dose inferred, filed as 5.0)
smiles,measurement,setting,value
Oc1cccc2cc(Cl)cnc12,growth inhibition,[1]; at 33.0 µM,97% (active)
same,growth inhibition,[1]; at 100.0 µM,98% (active)
same,growth inhibition,[2]; [17],44%
same,growth inhibition,[2]; [18],50%
same,growth inhibition,[2]; at 50.0 µM,91.2% (active)
same,growth inhibition,[3]; at 1.2 µM,-11%
same,growth inhibition,[3]; at 3.7 µM,-4%
same,growth inhibition,[3]; at 11.0 µM,60%
same,growth inhibition,[3]; at 33.0 µM,96% (active)
same,growth inhibition,[3]; at 100.0 µM,97% (active)
O=C(O)CCCC1CCCc2c1ccc1ccccc21 (stereo unspecified),growth inhibition,[4]; at 1.2 µM,-2%
same,growth inhibition,[4]; at 3.7 µM,1%
same,growth inhibition,[4]; at 11.0 µM,11%
same,growth inhibition,[4]; at 33.0 µM,74% (active)
same,growth inhibition,[4]; at 100.0 µM,99% (active)
same,growth inhibition,[5]; at 1.2 µM,3%
same,growth inhibition,[5]; at 3.7 µM,8%
same,growth inhibition,[5]; at 11.0 µM,29%
same,growth inhibition,[5]; at 33.0 µM,59%
same,growth inhibition,[5]; at 100.0 µM,81% (active)
same,growth inhibition,[6]; at 1.2 µM,-4%
same,growth inhibition,[6]; at 3.7 µM,-3%
same,growth inhibition,[6]; at 11.0 µM,4%
same,growth inhibition,[6]; at 33.0 µM,59%
same,growth inhibition,[6]; at 100.0 µM,99% (active)
same,growth inhibition,[7]; at 1.2 µM,-2%
same,growth inhibition,[7]; at 3.7 µM,0%
same,growth inhibition,[7]; [17],6%
same,growth inhibition,[7]; at 11.0 µM,8%
same,growth inhibition,[7]; at 33.0 µM,58%
same,growth inhibition,[7]; [18],89% (active)
same,growth inhibition,[7]; at 50.0 µM,88% (active)
same,growth inhibition,[7]; at 100.0 µM,99% (active)
same,growth inhibition,[8]; at 1.2 µM,-2%
same,growth inhibition,[8]; at 3.7 µM,-4%
same,growth inhibition,[8]; [17],10%
same,growth inhibition,[8]; at 11.0 µM,4%
same,growth inhibition,[8]; at 33.0 µM,47%
same,growth inhibition,[8]; [18],95% (active)
same,growth inhibition,[8]; at 50.0 µM,83.6% (active)
same,growth inhibition,[8]; at 100.0 µM,99% (active)
same,growth inhibition,[9]; at 1.2 µM,3%
same,growth inhibition,[9]; at 3.7 µM,7%
same,growth inhibition,[9]; at 11.0 µM,13%
same,growth inhibition,[9]; at 33.0 µM,51%
same,growth inhibition,[9]; at 100.0 µM,99% (active)
same,growth inhibition,[10]; [17],13%
same,growth inhibition,[10]; [18],86% (active)
same,growth inhibition,[10]; at 50.0 µM,94.3% (active)
same,growth inhibition,[11]; at 1.2 µM,1%
same,growth inhibition,[11]; at 3.7 µM,-4%
same,growth inhibition,[11]; at 11.0 µM,13%
same,growth inhibition,[11]; at 33.0 µM,74% (active)
same,growth inhibition,[11]; at 100.0 µM,99% (active)
same,growth inhibition,[12]; [17],5%
same,growth inhibition,[12]; [18],96% (active)
same,growth inhibition,[12]; at 50.0 µM,90.2% (active)
same,growth inhibition,[13]; at 1.2 µM,-4%
same,growth inhibition,[13]; at 3.7 µM,-6%
same,growth inhibition,[13]; [17],2%
same,growth inhibition,[13]; at 11.0 µM,6%
same,growth inhibition,[13]; at 33.0 µM,61%
same,growth inhibition,[13]; [18],85% (active)
same,growth inhibition,[13]; at 50.0 µM,89% (active)
same,growth inhibition,[13]; at 100.0 µM,99% (active)
same,growth inhibition,[14]; at 1.2 µM,-1%
same,growth inhibition,[14]; at 3.7 µM,1%
same,growth inhibition,[14]; at 11.0 µM,7%
same,growth inhibition,[14]; at 33.0 µM,57%
same,growth inhibition,[14]; at 100.0 µM,99% (active)
same,growth inhibition,[1]; at 1.2 µM,-1%
same,growth inhibition,[1]; at 3.7 µM,-2%
same,growth inhibition,[1]; at 11.0 µM,6%
same,growth inhibition,[1]; at 33.0 µM,64%
same,growth inhibition,[1]; at 100.0 µM,99% (active)
same,growth inhibition,[2]; [17],4%
same,growth inhibition,[2]; [18],91% (active)
same,growth inhibition,[2]; at 50.0 µM,91.2% (active)
same,growth inhibition,[3]; at 1.2 µM,-2%
same,growth inhibition,[3]; at 3.7 µM,-2%
same,growth inhibition,[3]; at 11.0 µM,2%
same,growth inhibition,[3]; at 33.0 µM,58%
same,growth inhibition,[3]; at 100.0 µM,98% (active)
CCc1c(Cl)c(C)cc(O)c1Cl,growth inhibition,[15]; at 1.2 µM,-31%
same,growth inhibition,[15]; at 3.7 µM,-18%
same,growth inhibition,[15]; at 11.0 µM,-33%
same,growth inhibition,[15]; at 33.0 µM,-33%
same,growth inhibition,[15]; at 100.0 µM,72% (active)
same,growth inhibition,[5]; at 1.2 µM,-27%
same,growth inhibition,[5]; at 3.7 µM,-13%
same,growth inhibition,[5]; at 11.0 µM,8%
same,growth inhibition,[5]; at 33.0 µM,42%
same,growth inhibition,[5]; at 100.0 µM,89% (active)
same,growth inhibition,[6]; at 1.2 µM,19%
same,growth inhibition,[6]; at 3.7 µM,5%
same,growth inhibition,[6]; at 11.0 µM,29%
same,growth inhibition,[6]; at 33.0 µM,49%
same,growth inhibition,[6]; at 100.0 µM,95% (active)
same,growth inhibition,[7]; at 1.2 µM,-27%
same,growth inhibition,[7]; at 3.7 µM,-30%
same,growth inhibition,[7]; [17],38%
same,growth inhibition,[7]; at 11.0 µM,-27%
same,growth inhibition,[7]; at 33.0 µM,23%
same,growth inhibition,[7]; [18],91% (active)
same,growth inhibition,[7]; at 50.0 µM,91.4% (active)
same,growth inhibition,[7]; at 100.0 µM,94% (active)
same,growth inhibition,[8]; at 1.2 µM,-10%
same,growth inhibition,[8]; at 3.7 µM,1%
same,growth inhibition,[8]; [17],46%
same,growth inhibition,[8]; at 11.0 µM,5%
same,growth inhibition,[8]; at 33.0 µM,12%
same,growth inhibition,[8]; [18],94% (active)
same,growth inhibition,[8]; at 50.0 µM,84.7% (active)
same,growth inhibition,[8]; at 100.0 µM,93% (active)
same,growth inhibition,[9]; at 1.2 µM,-8%
same,growth inhibition,[9]; at 3.7 µM,-46%
same,growth inhibition,[9]; at 11.0 µM,-19%
same,growth inhibition,[9]; at 33.0 µM,4%
same,growth inhibition,[9]; at 100.0 µM,90% (active)
same,growth inhibition,[10]; [17],-26%
same,growth inhibition,[10]; [18],46%
same,growth inhibition,[10]; at 50.0 µM,86.2% (active)
same,growth inhibition,[11]; at 1.2 µM,-7%
same,growth inhibition,[11]; at 3.7 µM,-18%
same,growth inhibition,[11]; at 11.0 µM,-4%
same,growth inhibition,[11]; at 33.0 µM,6%
same,growth inhibition,[11]; at 100.0 µM,75% (active)
same,growth inhibition,[12]; [17],32%
same,growth inhibition,[12]; [18],44%
same,growth inhibition,[12]; at 50.0 µM,77.2% (active)
same,growth inhibition,[13]; at 1.2 µM,-8%
same,growth inhibition,[13]; at 3.7 µM,-19%
same,growth inhibition,[13]; [17],3%
same,growth inhibition,[13]; at 11.0 µM,-7%
same,growth inhibition,[13]; at 33.0 µM,20%
same,growth inhibition,[13]; [18],53%
same,growth inhibition,[13]; at 50.0 µM,92.6% (active)
same,growth inhibition,[13]; at 100.0 µM,85% (active)
same,growth inhibition,[14]; at 1.2 µM,-35%
same,growth inhibition,[14]; at 3.7 µM,-30%
same,growth inhibition,[14]; at 11.0 µM,-26%
same,growth inhibition,[14]; at 33.0 µM,-9%
same,growth inhibition,[14]; at 100.0 µM,92% (active)
same,growth inhibition,[16]; at 1.2 µM,6%
same,growth inhibition,[16]; at 3.7 µM,-7%
same,growth inhibition,[16]; at 11.0 µM,12%
same,growth inhibition,[16]; at 33.0 µM,19%
same,growth inhibition,[16]; at 100.0 µM,82% (active)
same,growth inhibition,[1]; at 1.2 µM,-4%
same,growth inhibition,[1]; at 3.7 µM,-4%
same,growth inhibition,[1]; at 11.0 µM,5%
same,growth inhibition,[1]; at 33.0 µM,33%
same,growth inhibition,[1]; at 100.0 µM,91% (active)
same,growth inhibition,[2]; [17],35%
same,growth inhibition,[2]; [18],85% (active)
same,growth inhibition,[2]; at 50.0 µM,89.5% (active)
same,growth inhibition,[3]; at 1.2 µM,-20%
same,growth inhibition,[3]; at 3.7 µM,6%
same,growth inhibition,[3]; at 11.0 µM,-23%
same,growth inhibition,[3]; at 33.0 µM,-46%
same,growth inhibition,[3]; at 100.0 µM,50%
